Test results published in PubChem BioAssay AID1159580 (chemical genetic matrix, 2015).
Screen size: about 5,500 compounds; about 2,000 (36%) were called active. Roughly 18% stayed inconclusive and do not appear here. Some of the results follow. A number with no mark means an inactive call. Rule as the data show it: active = normalized growth mostly below about 0.91 (no sharp cut-off); inconclusive = no clear call, values can overlap the other calls; inactive = mostly above about 0.92.

Test: chemical genetic growth profiling, strain panel (AID 1159580);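 also: tested at 20 µM; growth read once vehicle control cultures reached saturation at 30 °C; 1 = growth at the plate median or of vehicle wells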
Conditions: S. cerevisiae deletion strains, growth OD

O=c1cc(-c2ccccc2)oc2cc(O)c(O)cc12
normalized growth (locus YAL021C, strain ccr4, stronger effect = lower value): 0.934 | normalized growth (locus YAL026C, strain drs2, stronger effect = lower value): 0.895 (active) | normalized growth (locus YAL030W, strain snc1, stronger effect = lower value): 0.949 | normalized growth (locus YBL061C, strain skt5, stronger effect = lower value): 0.946 | normalized growth (locus YBR009C, strain hhf1, stronger effect = lower value): 0.894 (active) | normalized growth (locus YBR023C, strain chs3, stronger effect = lower value): 0.973 | normalized growth (locus YBR171W, strain sec66, stronger effect = lower value): 0.974 | normalized growth (locus YBR231C, strain swc5, stronger effect = lower value): 0.948 | normalized growth (locus YBR279W, strain paf1, stronger effect = lower value): 0.945 | normalized growth (locus YCL011C, strain gbp2, stronger effect = lower value): 0.943 | normalized growth (locus YCL016C, strain dcc1, stronger effect = lower value): 0.948 | normalized growth (locus YCL061C, strain MRC1, stronger effect = lower value): 0.979 | normalized growth (locus YCL069W, strain vba3, stronger effect = lower value): 0.982 | normalized growth (locus YCR088W, strain abp1, stronger effect = lower value): 0.993 | normalized growth (locus YDL005C, strain med2, stronger effect = lower value): 0.977 | normalized growth (locus YDL040C, strain nat1, stronger effect = lower value): 0.986 | normalized growth (locus YDR001C, strain nth1, stronger effect = lower value): 0.981 | normalized growth (locus YDR069C, strain doa4, stronger effect = lower value): 0.819 (active) | normalized growth (locus YDR137W, strain rgp1, stronger effect = lower value): 0.856 | normalized growth (locus YDR159W, strain sac3, stronger effect = lower value): 0.972 | normalized growth (locus YDR195W, strain ref2): 1 | normalized growth (locus YDR297W, strain sur2, stronger effect = lower value): 0.952 | normalized growth (locus YDR334W, strain swr1, stronger effect = lower value): 0.96 | normalized growth (locus YDR335W, strain msn5, stronger effect = lower value): 0.979 | normalized growth (locus YDR392W, strain spt3, stronger effect = lower value): 0.979 | normalized growth (locus YEL003W, strain gim4, stronger effect = lower value): 0.964 | normalized growth (locus YEL037C, strain rad23, stronger effect = lower value): 0.967 | normalized growth (locus YEL061C, strain CIN8 (second series), stronger effect = lower value): 0.964 | normalized growth (locus YER015W, strain faa2, stronger effect = lower value): 0.946 | normalized growth (locus YER016W, strain bim1, stronger effect = lower value): 0.99 | normalized growth (locus YER111C, strain swi4, stronger effect = lower value): 0.951 | normalized growth (locus YER155C, strain BEM2 (second series), stronger effect = lower value): 0.971 | normalized growth (locus YFR010W, strain ubp6, stronger effect = lower value): 0.914 | normalized growth (locus YGL167C, strain pmr1, stronger effect = lower value): 0.949 | normalized growth (locus YGL173C, strain kem1, stronger effect = lower value): 0.933 | normalized growth (locus YGL227W, strain vid30, stronger effect = lower value): 0.973 | normalized growth (locus YGL240W, strain doc1, stronger effect = lower value): 0.943 | normalized growth (locus YGL253W, strain hxk2, stronger effect = lower value): 0.939 | normalized growth (locus YHR013C, strain ard1, stronger effect = lower value): 0.856 | normalized growth (locus YHR027C, strain rpn1, stronger effect = lower value): 0.945 | normalized growth (locus YHR030C, strain SLT2, stronger effect = lower value): 0.981 | normalized growth (locus YHR079C, strain IRE1, stronger effect = lower value): 0.972 | normalized growth (locus YHR142W, strain chs7, stronger effect = lower value): 0.941 | normalized growth (locus YJL092W, strain hpr5, stronger effect = lower value): 1 | normalized growth (locus YJL095W, strain BCK1 (second series), stronger effect = lower value): 0.972 | normalized growth (locus YJL095W, strain BCK1, stronger effect = lower value): 0.999 | normalized growth (locus YJL115W, strain asf1, stronger effect = lower value): 0.985 | normalized growth (locus YJL129C, strain trk1, stronger effect = lower value): 0.912 | normalized growth (locus YJL154C, strain vps35, stronger effect = lower value): 0.994 | normalized growth (locus YJL164C, strain tpk1, stronger effect = lower value): 0.912 (active) | normalized growth (locus YJL166W, strain qcr8, stronger effect = lower value): 0.876 (active) | normalized growth (locus YJL187C, strain SWE1, stronger effect = lower value): 0.946 | normalized growth (locus YJR066W, strain TOR1, stronger effect = lower value): 0.954 | normalized growth (locus YKL160W, strain elf1, stronger effect = lower value): 0.97 | normalized growth (locus YKR026C, strain gcn3, stronger effect = lower value): 0.98 | normalized growth (locus YKR091W, strain srl3, stronger effect = lower value): 0.983 | normalized growth (locus YLL001W, strain dnm1, stronger effect = lower value): 0.975 | normalized growth (locus YLL026W, stronger effect = lower value): 1.01 | normalized growth (locus YLL041C, strain sdh2, stronger effect = lower value): 0.976 | normalized growth (locus YLR027C, strain aat2, stronger effect = lower value): 0.975 | normalized growth (locus YLR113W, strain HOG1, stronger effect = lower value): 0.99 | normalized growth (locus YLR221C, strain rsa3, stronger effect = lower value): 0.949 | normalized growth (locus YLR258W, strain gsy2, stronger effect = lower value): 0.953 | normalized growth (locus YLR262C, strain YPT6 (second series), stronger effect = lower value): 0.791 (active) | normalized growth (locus YLR320W, strain mms22, stronger effect = lower value): 0.97 | normalized growth (locus YLR342W, strain FKS1, stronger effect = lower value): 0.936 | normalized growth (locus YLR357W, strain rsc2, stronger effect = lower value): 0.903 | normalized growth (locus YLR370C, strain arc18, stronger effect = lower value): 0.935 | normalized growth (locus YLR384C, strain iki3, stronger effect = lower value): 0.964 | normalized growth (locus YML120C, strain ndi1, stronger effect = lower value): 0.951 | normalized growth (locus YMR058W, strain fet3, stronger effect = lower value): 0.956 | normalized growth (locus YMR125W, strain sto1, stronger effect = lower value): 1.02 | normalized growth (locus YMR129W, stronger effect = lower value): 0.972 | normalized growth (locus YMR205C, strain PFK2, stronger effect = lower value): 0.955 | normalized growth (locus YMR231W, strain pep5, stronger effect = lower value): 0.958 | normalized growth (locus YNL071W, strain lat1, stronger effect = lower value): 0.995 | normalized growth (locus YNL183C, strain NPR1, stronger effect = lower value): 0.951 | normalized growth (locus YNL209W, strain ssb2, stronger effect = lower value): 0.851 (active) | normalized growth (locus YNL248C, strain rpa49, stronger effect = lower value): 1.02 | normalized growth (locus YNL322C, strain KRE1 (second series), stronger effect = lower value): 0.992 | normalized growth (locus YNR049C, strain mso1, stronger effect = lower value): 0.987 | normalized growth (locus YOR001W, strain rrp6, stronger effect = lower value): 0.991 | normalized growth (locus YOR070C, strain gyp1, stronger effect = lower value): 0.979 | normalized growth (locus YOR080W, strain dia2, stronger effect = lower value): 0.976 | normalized growth (locus YOR083W, strain WHI5, stronger effect = lower value): 0.961 | normalized growth (locus YOR106W, strain vam3, stronger effect = lower value): 0.826 (active) | normalized growth (locus YOR231W, strain MKK1, stronger effect = lower value): 0.996 | normalized growth (locus YOR265W, strain rbl2, stronger effect = lower value): 0.95 | normalized growth (locus YOR270C, strain vph1, stronger effect = lower value): 0.773 (active) | normalized growth (locus YOR290C, strain snf2, stronger effect = lower value): 0.939 | normalized growth (locus YPL051W, strain arl3, stronger effect = lower value): 0.943 | normalized growth (locus YPL078C, strain atp4, stronger effect = lower value): 0.986 | normalized growth (locus YPL106C, strain sse1, stronger effect = lower value): 0.855 | normalized growth (locus YPL240C, strain hsp82, stronger effect = lower value): 0.949 | normalized growth (locus YPL256C, strain CLN2, stronger effect = lower value): 0.955
